# Most compounds without a hit are left out; they make up all but 11% or so of the library.
# HCV inhibitor – blocks hepatitis C virus; Huh7.5.1 HCVcc-Cre infection, luciferase reporter, 44 h; Potency, µM (series often up to 41.8 µM), without a hit: at the highest dose activity change, negative = inhibition, hits mostly inhibitors; 340,000 tested, 3.4% active
#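 After 44 h co-culture of compound, cells and HCVcc-Cre (~0.5 moi), substrate is added for 15 min at room temperature and luciferase measured over 15 sec. Cells were seeded at 1,000/well and pre-cultured 4 h.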
# AmpC inh no detg – blocks E. coli AmpC beta-lactamase in detergent-free assay. P00811. AmpC nitrocefin hydrolysis, absorbance 480 nm, 0.0001% Triton. Potency, µM (highest dose often 57.1 µM), inactives show at the highest dose activity change, negative = inhibition, most hits filed as inhibitors. 330,000 tested, 0.52% active. AID 485341;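 note: plate controls were no compound for no effect and no enzyme for full effect; nearly all actives have a fitted effect of over 20% in size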
# Target sequence (P00811 whole entry, looked up): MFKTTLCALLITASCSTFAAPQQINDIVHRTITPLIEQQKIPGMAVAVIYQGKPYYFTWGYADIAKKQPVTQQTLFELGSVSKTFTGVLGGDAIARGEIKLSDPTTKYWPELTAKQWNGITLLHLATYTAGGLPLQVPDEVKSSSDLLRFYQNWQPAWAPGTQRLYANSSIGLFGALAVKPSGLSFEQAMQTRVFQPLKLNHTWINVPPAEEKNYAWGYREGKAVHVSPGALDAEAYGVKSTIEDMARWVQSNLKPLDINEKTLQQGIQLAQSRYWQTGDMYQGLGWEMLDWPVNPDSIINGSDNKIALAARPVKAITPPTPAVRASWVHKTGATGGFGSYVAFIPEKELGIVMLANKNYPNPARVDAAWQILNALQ
#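 AmpC (5.3 nM in the dispensed reagent) in 20 mM phosphate pH 7.0 with 0.01% (detergent screen) or 0.0001% Triton X-100 was preincubated with compounds for 15 min at room temperature. Nitrocefin was then added from an 800 uM solution, and hydrolysis was followed at 480 nm.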
# AMA1-RON2 inh – disrupts binding of P. falciparum AMA1 to RON2; AlphaScreen AMA1-biotinylated RON2 peptide binding; Potency, µM (series often up to 58.2 µM), for the others: at the highest dose activity change, negative = inhibition, hits mostly inhibitors; 360,000 tested, 0.2% active; AID 720542;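 note: 0% = vehicle wells and -100% = peptide control; nearly all actives have a fitted effect of over 45% in size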
#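 AMA1 (3D7) with his tag at 25 nM final met compounds first, then biotinylated RON2 peptide at 25 nM; detection used donor plus acceptor beads, 10 µg/mL apiece, read by AlphaScreen after 30 min at room temperature.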
# Pf growth 96h – P. falciparum growth inhibition at 96 hour, primary screen for plastid delayed-death inhibitors; AID 504834; 320,000 tested, 6.9% active; Potency, µM (titrated, usually from 28.7 µM), for inactives: top-dose activity change, negative = inhibition, most hits filed as inhibitors; P. falciparum luciferase reporter growth, 96 h
#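 Erythrocytes infected with luciferase-expressing P. falciparum were dispensed at 2% hematocrit and 0.05% parasitemia (final), then incubated with compounds 96 hours at 37 C in 5% CO2. Luminescence after detection reagent addition reported growth.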
# AmpC inh detg – inhibitors of E. coli AmpC beta-lactamase with detergent | P00811 | AmpC hydrolysis of nitrocefin, absorbance 480 nm, 0.01% Triton | Potency, µM (top dose mostly 114 µM), for inactives: at the top dose activity change, negative = inhibition, most hits filed as inhibitors | 370,000 tested, 0.041% active | AID 485294;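 note: 0% = no-compound wells and -100% = no-enzyme wells; nearly all actives have a fitted effect of over 25% in size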
#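 AmpC (5.3 nM in the dispensed reagent) in 20 mM phosphate pH 7.0 with 0.01% (detergent screen) or 0.0001% Triton X-100 was preincubated with compounds for 15 min at room temperature. Nitrocefin was then added from an 800 uM solution, and hydrolysis was followed at 480 nm.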
# Pf growth 48h – inhibits P. falciparum growth in the first generation, 48 h | AID 504832 | 310,000 tested, 5.9% active | Potency, µM (titrated, usually from 28.7 µM), for the others: at the top dose activity change, negative = inhibition, most hits filed as inhibitors | P. falciparum luciferase growth in erythrocytes, 48 h
#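 In quantitative HTS format, infected erythrocytes bearing luciferase-reporter parasites were treated for a single generation at 37 C. Luminescence after adding detection reagent served as the growth measure.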
# Numbers without * were called inactive; ? = inconclusive; nt = not tested or not shown; [ ] = another dose, or the depositor's remark. Calls come from the whole dose curve; as a rule, active = well fitted curve in the direction sought with a large enough effect; inconclusive = small, poorly fitted or top-dose-only effect, or another doubt; inactive = no such curve, though single readings can be large; an effect the other way counts as inactive or inconclusive. Unless noted, % is set by controls: 0 for no effect and ±100 for the full control effect; potency is the fitted concentration of half-maximal effect.
SMILES,HCV inhibitor,AmpC inh no detg,AMA1-RON2 inh,Pf growth 96h,AmpC inh detg,Pf growth 48h
CCN(c1ccccc1)S(=O)(=O)c1ccc(C(=O)Nc2nnc(CSC)o2)cc1,?,-47.3%,87.2%,?,?,?
COCCCNC(=O)C1CCN(Cc2cc3ccccc3n2Cc2cccc(Cl)c2)CC1,nt,nt,nt,nt,8.1%,nt
CCCCCC(=O)Nc1nc(C)c(-c2csc(Nc3ccccc3OC)n2)s1,0.4%,-28.7%,13.5%,2.94µM*,-7.6%,?
Cc1onc(-c2ccccc2Cl)c1C(=O)Oc1ccc(Cl)cc1Cl,nt,nt,nt,nt,9.5%,nt
Cc1ccc(Oc2nc(CN3CCOCC3)nc3sc4c(c23)CCC(C)C4)cc1 (centres undefined),?,148.0%,?,?,-8.9%,?
O=S(=O)(c1ccc2c(c1)OCCO2)N1CCN(c2ncnc3sccc23)CC1,1µM*,-20.1%,-10.2%,-20.1%[5.75 µM],-0.9%,?
CCc1ccc(NC(=O)CCc2c(C)n(C)c3cc(-c4ccccc4C)nn3c2=O)cc1,nt,nt,nt,nt,5.5%,nt
Oc1ccc(N=Nc2c(O)ccc3ccccc23)cc1,14.1µM*,-51.6%,16.8µM*,?,?,?
CC(C)NC(=O)c1ccc(-c2ccc(Cl)c(C(F)(F)F)c2)o1,-10.5%,-8.8%,-6.2%,3.29µM*,0.7%,nt
C[C@@H]1C[C@H]2[C@H]3C[C@@H](F)C4=CC(=O)C=C[C@]4(C)[C@@]3(Cl)[C@@H](O)C[C@@]2(C)[C@@H]1C(=O)COC(=O)C(C)(C)C,nt,nt,nt,4.78µM*,nt,4.78µM*
C/C(=N\NC(=O)Cc1ccccc1Cl)c1cccnc1,2.4%,80.2%,21.2%,1.65µM*,9.4%,?
COc1cc(/C=N/NC(=O)c2ccc(Cl)cc2)ccc1OCC(=O)N1CC(C)OC(C)C1 (centres undefined),17.4%,49.6%,-6.9%,39.0%,-1.1%,2.3%
Cn1c(N)c(C(=O)COC(=O)c2cc(-c3ccco3)nc3ccccc23)c(=O)n(C)c1=O,?,-16.7%,?,?,?,?
COc1ccc(NC(=O)C2CC(=O)OC2c2ccccc2)cc1 (centres undefined),9.5%,-31.7%,-3.1%,9.28µM*,-2.4%,-6.0%
COc1cc(C2c3c(oc4ccccc4c3=O)C(=O)N2c2ccc(C)cn2)ccc1O (centres undefined),4.8%,45.8%,5.4%,14.7µM*,-0.7%,9.2%
COC(=O)CNc1nc(-c2cccnc2)nc2ccccc12,?,-15.0%,15.7%,?,-14.0%,-5.3%
Cc1nc2ccccc2c(=O)n1NC(=O)C1CCC(C(C)(C)C)CC1 (centres undefined),-17.4%,-19.8%,-3.8%,?,5.2%,11.2%
O=[N+]([O-])c1ccc(O)c(/C=N/Nc2ccc(Cl)nn2)c1,3.98µM*,-12.8%,-45.4%,0.37µM*,-6.7%,0.415µM*
Cc1ccc(C)c(NC(=O)c2nc(-c3ccccc3)n(-c3ccccc3)n2)c1,13.8%,-25.4%,-7.2%,9.28µM*,-7.0%,nt
CN(C)CCCNC(=O)/C(=C/c1ccc(-c2ccc([N+](=O)[O-])cc2)o1)NC(=O)c1ccccc1,?,104.1%,7.9%,?,1.7%,?
Cc1ccc(C)c(N2CCN(CCCNC(=O)c3cnn(-c4ccc(F)cc4)c3C3CCN(C(=O)OC(C)(C)C)CC3)CC2)c1,nt,nt,nt,nt,12.1%,nt
O=C(CN1CCN(S(=O)(=O)c2ccccc2)CC1)Nc1ccccc1Cl,?,0.0%,?,-5.3%,1.7%,13.7%
O=C(NC(=S)Nc1ccc(CN2CCOCC2)cc1)c1ccc2c(c1)OCCO2,35.5µM*,171.6%,17.7%,-19.0%,2.5%,-18.8%
Cc1cc(N2CCCCC2)nc2ccc(NC(=O)/C=C/c3ccc(OCCC(C)C)cc3)cc12,nt,nt,nt,nt,-0.5%,nt
COc1ccc(NC(=O)CSc2nccn2-c2ccccc2)cc1,1.9%,-5.2%,-8.6%,2.5%,-12.9%,14.7%
SMILES,HCV inhibitor,AmpC inh no detg,AMA1-RON2 inh,Pf growth 96h,AmpC inh detg,Pf growth 48h
CCC(C)NC(=O)c1sc2nc(C)c(C(=O)Nc3ccc(C)cc3C)c(-c3ccc(NC(C)=O)cc3)c2c1N (centres undefined),nt,nt,nt,nt,-3.2%,nt
NS(=O)(=O)c1cccc(NC(=O)CSc2nc3ccc(Cl)cc3[nH]2)c1,7.8%,17.8µM*,6.3%,112.6%,?,47.5%
O=C(CN1C(=O)CSc2ccc(S(=O)(=O)N3CCCC3)cc21)Nc1cccc(Cl)c1,nt,nt,nt,nt,2.8%,nt
COc1ccc(C(C(=O)NC2CCCCC2)N(C(=O)c2snc(C(N)=O)c2N)c2ccc(OC)cc2OC)cc1 (centres undefined),8.91µM*,55.7%,-23.9%,27.5%,9.0%,?
Cc1nc(NCc2ccccn2)c2ccccc2n1,10µM*,-10.4%,47.8%,35.8%,1.6%,12.9%
COc1ccccc1NC(=O)CSC1=Nc2ccccc2C2=NC(CC(=O)NCc3ccccc3)C(=O)N12 (centres undefined),nt,nt,nt,nt,-3.0%,nt
Cc1ccc(Cn2c(N)nc3ccccc32)cc1,10µM*,-24.6%,-0.6%,-3.9%,?,-7.3%
COc1cc(OC)cc(C(=O)NNC(=O)c2ccc(S(=O)(=O)N3CC(C)OC(C)C3)cc2)c1 (centres undefined),5.5%,-10.3%,0.8%,?,-1.0%,9.0%
Cc1nn(-c2ccccn2)c(C)c1Oc1ccccc1O,-29.2%,-2.4%,23.8%,2.62µM*,4.0%,nt
Cc1cc2c(s1)c1c(C)nn(Cc3ccc(F)cc3)c(=O)c1n2C,nt,-23.0%,nt,13.7%,3.3%,-0.1%
COc1ccc(NC(=O)c2c(NCc3cccc(OC)c3)sc3c2CCC3)cc1,nt,nt,nt,nt,-4.4%,nt
Cc1noc(C)c1COC(=O)c1cccnc1SCC(=O)Nc1ccc2c(c1)OCO2,?,-49.1%,-9.6%,9.28µM*,?,?
S=c1[nH]nc(CN2CCCCC2)n1Cc1ccccc1,8.9%,-19.2%,7.9%,2.2%,2.1%,3.7µM*
CON(C)S(=O)(=O)c1cccc(C(=O)Nc2ccc(S(=O)(=O)NC3=NCCCCC3)cc2)c1,?,-13.5%,-24.3%,?,-14.0%,?
Cc1ccc(-n2ncc(C(=O)NCCCN3CCN(c4cccc(Cl)c4)CC3)c2-n2cccc2)cc1,nt,nt,nt,nt,28.9%,nt
NC1=NC[C@H](Cc2ccccc2)N1CCc1cc(C(F)(F)F)cc(C(F)(F)F)c1,-14.2%,62.4%,8.7%,?,2.6%,3.29µM*
COc1ccc(S(=O)(=O)NCc2ccc(C(=O)N3CCc4ccccc4C3)cc2)cc1,?,-2.1%,2.8%,6.57µM*,-9.5%,?

# Screening data from PubChem.
